Data on nine compounds can be found in PubChem BioAssay (NCI).

This is part of a sample that, as a whole, favours compounds with a hit. Of some 79,000 tested, about 15% had one in any assay. Values without a mark were called inactive. Calls of active or inactive are those of the source. No stated cut-off is given here; in the data, active means growth inhibition above about 70%; inactive means the rest.

Assay [1] is described as follows: NCI Yeast Anticancer Drug Screen. Data for the rad50 strain (AID 155).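 Further: 0% = growth of vehicle-only cultures of the same strain.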 To be noted: S. cerevisiae rad50 strain growth inhibition, hits give high values. Summed up: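 Relative growth inhibition (compound vs vehicle) was measured in yeast with a defined repair-gene alteration.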
Assay [2] is described as follows: NCI Yeast Anticancer Drug Screen. Data for the mec2-1 strain (AID 157). To be noted: S. cerevisiae mec2-1 strain, hits give high values. Put shortly:
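Readout is yeast growth inhibition, normalised to vehicle-treated controls, in the mec2-1 strain exposed to compound.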

Assay [3] can be described thus: NCI Yeast Anticancer Drug Screen. Data for the sgs1 mgt1 strain (AID 161).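 Further: 0% = growth of cultures given vehicle only.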 To be noted: S. cerevisiae sgs1 mgt1 strain, hits give high values. Summed up: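 Percent growth inhibition was derived by comparing compound-exposed mutant yeast with vehicle-exposed cultures. The strain carries alterations in DNA damage repair.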
The nature of assay [4]: NCI Yeast Anticancer Drug Screen. Data for the cln2 rad14 strain (AID 165).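 Further: 0% = growth equal to vehicle treated cultures.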 To be noted: S. cerevisiae cln2 rad14 strain, hits give high values. Summed up:
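Relative to vehicle controls, growth inhibition of compound-treated cln2 rad14 yeast was recorded.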

Assay [5] can be described thus: NCI Yeast Anticancer Drug Screen. Data for the bub3 strain (AID 167). To be noted: S. cerevisiae bub3 mutant strain, hits give high values. Put shortly:
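Screening used yeast with an engineered genetic alteration affecting cell cycle control. Compound-exposed cultures were compared with vehicle cultures, and reduced growth was taken as inhibition.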

A short description of assay [6]: NCI Yeast Anticancer Drug Screen. Data for the mlh1 rad18 strain (AID 175). To be noted: S. cerevisiae mlh1 rad18 strain growth inhibition, hits give high values. Put shortly:
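Test agents were incubated with a yeast strain of defined genotype (DNA damage repair defect). Inhibition of growth was derived by comparison with vehicle-exposed cultures.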

Where [7] appears, read: at 5.0 µM (retest, dose inferred, filed as 0.5).
Setting [8] is: at 50.0 µM (retest, dose inferred, filed as 5.0).

For `O=c1ccnc(Nc2ccc[nH]c2=S)[nH]1`, the growth inhibition in assay [1] (setting [7]) is -2%; in assay [1] (setting [8]), -11%; in assay [1] (at 50.0 µM) it was 3.2%; in assay [2] (setting [7]), 0%; in assay [2] (setting [8]), -7%; in assay [2] (at 50.0 µM), -3.3%. For the same compound, the growth inhibition was -1% in assay [3] (setting [7]); -7% in assay [3] (setting [8]); 46.2% in assay [3] (at 50.0 µM); -3% in assay [4] (setting [7]); -23% in assay [4] (setting [8]); 1.4% in assay [4] (at 50.0 µM). Further, the growth inhibition in assay [5] (setting [7]) was 4%; in assay [5] (setting [8]), 1%; in assay [5] (at 50.0 µM) it was 8.85%; in assay [6] (setting [7]), -3%; in assay [6] (setting [8]) it was -16%; in assay [6] (at 50.0 µM) it was 1.85%.

Regarding `CCOC(=O)C1CSC(c2c(CO)cnc(C)c2O)N1` (configuration not stated), the growth inhibition in assay [1] (setting [7]) is -1%; in assay [1] (setting [8]) it was 5%; in assay [1] (at 50.0 µM) it was 47.6%; in assay [2] (setting [7]), -8%; in assay [2] (setting [8]), -3%; in assay [2] (at 50.0 µM), 0.75%. Also, the growth inhibition is -3% in assay [3] (setting [7]); 2% in assay [3] (setting [8]); 9.55% in assay [3] (at 50.0 µM); 4% in assay [4] (setting [7]); 7% in assay [4] (setting [8]); -4.1% in assay [4] (at 50.0 µM). Moreover, the growth inhibition is 2% in assay [5] (setting [7]); 14% in assay [5] (setting [8]); 10.8% in assay [5] (at 50.0 µM); 2% in assay [6] (setting [7]); 5% in assay [6] (setting [8]); 18.1% in assay [6] (at 50.0 µM).

`CCCCCCCCCCCCOC(=O)C[n+]1cccc(C(=O)Nc2ccccc2)c1`: the growth inhibition was 96% (active) in assay [1] (setting [7]); 98% (active) in assay [1] (setting [8]); 99.2% (active) in assay [1] (at 50.0 µM); 97% (active) in assay [2] (setting [7]); 99% (active) in assay [2] (setting [8]); 99.4% (active) in assay [2] (at 50.0 µM). Besides, the growth inhibition in assay [3] (setting [7]) was 95% (active); in assay [3] (setting [8]) it was 99% (active); in assay [3] (at 50.0 µM), 99.5% (active); in assay [4] (setting [7]), 96% (active); in assay [4] (setting [8]), 99% (active); in assay [4] (at 50.0 µM) it was 98.9% (active). For the same compound, the growth inhibition is 96% (active) in assay [5] (setting [7]); 98% (active) in assay [5] (setting [8]); 98.8% (active) in assay [5] (at 50.0 µM); 99% (active) in assay [6] (setting [7]); 99% (active) in assay [6] (setting [8]); 99.2% (active) in assay [6] (at 50.0 µM).

`O=C(CSc1nnc(-c2ccc(N=Cc3ccc(Cl)cc3)cc2)o1)Nc1ccccc1Cl`: the growth inhibition in assay [1] (setting [7]) is 22%; in assay [1] (setting [8]) it was 57%; in assay [1] (at 50.0 µM), 54.8%; in assay [2] (setting [7]) it was -10%; in assay [2] (setting [8]), 44%; in assay [2] (at 50.0 µM) it was -11.8%. For the same compound, the growth inhibition in assay [3] (setting [7]) was 7%; in assay [3] (setting [8]), 40%; in assay [3] (at 50.0 µM), 6.25%; in assay [4] (setting [7]) it was 14%; in assay [4] (setting [8]), 28%; in assay [4] (at 50.0 µM) it was -54.5%. The growth inhibition in assay [5] (setting [7]) was -1%; in assay [5] (setting [8]), 20%; in assay [5] (at 50.0 µM) it was -11.8%; in assay [6] (setting [7]), 2%; in assay [6] (setting [8]), 58%; in assay [6] (at 50.0 µM), 20.4%.

On to `FC(F)(F)c1cccc(N2CCN(c3c4c(nc5ccccc35)CCCCC4)CC2)c1`, for which the growth inhibition in assay [1] (setting [7]) is -4%; in assay [1] (setting [8]), 96% (active); in assay [1] (at 50.0 µM) it was 95.5% (active); in assay [2] (setting [7]) it was 4%; in assay [2] (setting [8]), 99% (active); in assay [2] (at 50.0 µM) it was 97.7% (active). Besides, the growth inhibition was 11% in assay [3] (setting [7]); 98% (active) in assay [3] (setting [8]); 93.8% (active) in assay [3] (at 50.0 µM); -14% in assay [4] (setting [7]); 96% (active) in assay [4] (setting [8]); 95.5% (active) in assay [4] (at 50.0 µM). For the same compound, the growth inhibition was -4% in assay [5] (setting [7]); 97% (active) in assay [5] (setting [8]); 92% (active) in assay [5] (at 50.0 µM); 22% in assay [6] (setting [7]); 98% (active) in assay [6] (setting [8]); 95.7% (active) in assay [6] (at 50.0 µM).

`O=C(CBr)N1c2ccccc2Sc2ccc3ccccc3c21`: the growth inhibition in assay [1] (setting [7]) is 93% (active); in assay [1] (setting [8]) it was 99% (active); in assay [1] (at 50.0 µM) it was 90.5% (active); in assay [2] (setting [7]) it was 49%; in assay [2] (setting [8]), 99% (active); in assay [2] (at 50.0 µM), 90.7% (active). For the same compound, the growth inhibition is 81% (active) in assay [3] (setting [7]); 99% (active) in assay [3] (setting [8]); 91.7% (active) in assay [3] (at 50.0 µM); 62% in assay [4] (setting [7]); 99% (active) in assay [4] (setting [8]); 90% (active) in assay [4] (at 50.0 µM). Moreover, the growth inhibition was 74% (active) in assay [5] (setting [7]); 99% (active) in assay [5] (setting [8]); 91% (active) in assay [5] (at 50.0 µM); 88% (active) in assay [6] (setting [7]); 98% (active) in assay [6] (setting [8]); 88.2% (active) in assay [6] (at 50.0 µM).

In the case of `CCOc1ccccc1/C=C1\C=Nc2ccccc21`, the growth inhibition in assay [1] (setting [7]) was 6%; in assay [1] (setting [8]) it was -16%; in assay [1] (at 50.0 µM), 11.8%; in assay [2] (setting [7]), -16%; in assay [2] (setting [8]), 8%; in assay [2] (at 50.0 µM) it was 16.1%. Moreover, the growth inhibition in assay [3] (setting [7]) was -6%; in assay [3] (setting [8]) it was 0%; in assay [3] (at 50.0 µM), 16.2%; in assay [4] (setting [7]), 25%; in assay [4] (setting [8]), 16%; in assay [4] (at 50.0 µM), 7.65%. Further, the growth inhibition in assay [5] (setting [7]) was 8%; in assay [5] (setting [8]) it was 15%; in assay [5] (at 50.0 µM) it was 24.7%; in assay [6] (setting [7]), -10%; in assay [6] (setting [8]), -17%; in assay [6] (at 50.0 µM), 6.35%.

`O=C(OCCN=c1c2ccccc2ccc2ccccc12)c1ccccc1`: the growth inhibition in assay [1] (setting [7]) was 0%; in assay [1] (setting [8]), 97% (active); in assay [1] (at 50.0 µM), 42%; in assay [2] (setting [7]), -14%; in assay [2] (setting [8]) it was 94% (active); in assay [2] (at 50.0 µM), 31.4%. In addition, the growth inhibition is -43% in assay [3] (setting [7]); 83% (active) in assay [3] (setting [8]); 65.3% in assay [3] (at 50.0 µM); 22% in assay [4] (setting [7]); 36% in assay [4] (setting [8]); 29.8% in assay [4] (at 50.0 µM). The growth inhibition in assay [5] (setting [7]) is 2%; in assay [5] (setting [8]), 98% (active); in assay [5] (at 50.0 µM), 71% (active); in assay [6] (setting [7]), -19%; in assay [6] (setting [8]), 98% (active); in assay [6] (at 50.0 µM), 15.7%.

In the case of `CCn1c2ccccc2c(=O)c2c(OC)ccc(OC)c21`, the growth inhibition was 2% in assay [1] (setting [7]); 73% (active) in assay [1] (setting [8]); 77.6% (active) in assay [1] (at 50.0 µM); 4% in assay [2] (setting [7]); 51% in assay [2] (setting [8]); -1.7% in assay [2] (at 50.0 µM). Besides, the growth inhibition in assay [3] (setting [7]) was 0%; in assay [3] (setting [8]), 94% (active); in assay [3] (at 50.0 µM), 81.5% (active); in assay [4] (setting [7]), -1%; in assay [4] (setting [8]), 24%; in assay [4] (at 50.0 µM), 49.4%. Further, the growth inhibition in assay [5] (setting [7]) is 28%; in assay [5] (setting [8]), 75% (active); in assay [5] (at 50.0 µM) it was 52.6%; in assay [6] (setting [7]), -1%; in assay [6] (setting [8]) it was 87% (active); in assay [6] (at 50.0 µM), 89.8% (active).
